Data taken from PubChem BioAssay (Tox21).
“And” between values parts separate entries of the source, which are not always exact repeats. Identical values can stand only once. Results filed as inconclusive are left out. Where a call stands in place of a potency, no number is given. The source made the active and inactive calls. The call rests on the fitted dose curve; in most records, active means well fitted curve in the direction sought with a large enough effect in the repeat runs; inconclusive means weak or mixed curves; inactive means no such curve, though single readings can be large; an effect the other way counts as inactive or inconclusive.

What was measured:
[1] = qHTS assay to identify small molecule agonists of the RXR signaling pathway - cell viability counter screen (AID 1159529); further: nearly all actives have a fitted effect of over 50% in size; further: potency means the concentration at half of the fitted maximal effect
Procedure, shortened: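 Compounds dissolved in DMSO were pinned onto HEK 293T cells carrying a beta-lactamase reporter under RXR-alpha control and incubated 16 hr. Cytotoxicity was then quantified by CellTiter-Glo luminescence.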

[2] = qHTS assay to identify small molecule antagonists of the retinoid acid receptor (RAR) signaling pathway - cell viability counter screen (AID 1159551); further: nearly all actives have a fitted effect of over 35% in size
Procedure, shortened: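 Luminescent ATP quantitation (CellTiter-Glo) gave cell viability in C3RL4 cells exposed to test chemicals for 6 h at 37 C alongside 1 uM final retinol.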

[3] = qHTS assay to identify small molecule antagonists of the retinoic acid receptor (RAR) signaling pathway (AID 1159552; further: nearly all actives have a fitted effect of over 50% in size; further: potency means the concentration at half of the fitted maximal effect)
Procedure, shortened: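 Test chemicals and DMSO controls were pin-transferred onto C3RL4 cells a day after seeding; retinol (1 uM final) followed at once. Luminescent reporter output was quantified after 6 hr of co-incubation and 30 min with detection reagent.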

[4] = qHTS assay to identify small molecule agonists of the retinoic acid receptor (RAR) signaling pathway (AID 1159553); further: potency means the concentration at half of the fitted maximal effect
Procedure, shortened: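 Luminescence from a RARE-driven luciferase reporter in C3RL4 cells served as the read-out, measured after 30 min with detection reagent at room temperature. Compounds in DMSO were applied for 6 hr at 37 C following overnight seeding.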

[5] = qHTS assay to identify small molecule antagonists of the estrogen related receptor (ERR) signaling pathway - cell viability counter screen (AID 1224818);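 further: series mostly up to about 46 µM; viability measured after 17.5 h of compound exposure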
Procedure, shortened: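 Multiplexed counter screen to separate cytotoxic compounds from true ERR modulators. ERR cells received DMSO-dissolved compounds after a 6 h pre-incubation, were exposed 17.5 h at 37 C, then assayed with CellTiter-Fluor fluorescence.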

[6] = qHTS assay to identify small molecule antagonists of the estrogen related receptor signaling pathway with the pleiotropic PPARgamma coactivator (PGC) cell viability counter screen (AID 1224822;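 further: series mostly up to about 46 µM; viability read after 17.5 h compound exposure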)
Procedure, shortened: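 Cells: PGC/ERR, 2,000/well, 1536-well format. Pre-incubation 6 h, 37 C/5% CO2. Compound exposure 17.5 h, 37 C. Detection: CellTiter-Fluor, 30 min, fluorescence.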

Row | Compound | Potency [1] | Potency [2] | Potency [3] | Potency [4] | Potency [5] | Potency [6]
1 | O=C(Cl)c1ccccc1F | inactive | inactive | inactive | inactive | – | –
2 | CC(C)[C@@H](Nc1ccc(C(F)(F)F)cc1Cl)C(=O)OC(C#N)c1cccc(Oc2ccccc2)c1 (stereo not given in full) | inactive | inactive | inactive | inactive | – | –
3 | O=[N+]([O-])c1ccc(CCl)cc1 | inactive | inactive | inactive | inactive | – | –
4 | O=C(O)CCCCCCNC1c2ccccc2CCc2ccccc21 | inactive | inactive | inactive | inactive | – | –
5 | BrCCCBr | inactive | inactive | inactive | inactive | – | –
6 | c1ccc2c(c1)cc1ccc3cccc4ccc2c1c34 | inactive | inactive | inactive | 11.1 µM (active) | – | –
7 | CCCCC(CC)COC(=O)c1ccccc1C(=O)OCC(CC)CCCC (stereo not given) | inactive | inactive | – | inactive | inactive | inactive
8 | N#Cc1ccc(N(CC(N)=O)CC(F)(F)F)cc1C(F)(F)F | inactive | – | inactive | inactive | – | –
9 | Cc1cccc(Cc2cnc[nH]2)c1C | inactive | – | inactive | inactive | – | –
10 | CCN1CCC2(CC1)COc1cc3c(cc12)N(C(=O)c1ccc(-c2ccc(-c4nnc(C)o4)cc2C)cc1)CC3 | 3.59 µM (active) | – | 56.4 µM (active) | – | – | –
11 | CC(C)NCC(O)c1ccccc1Cl (stereo not given) | inactive | – | inactive | inactive | – | –
12 | C[C@]12CC[C@H]3[C@@H](CCC4=CC(=O)CC[C@@H]43)[C@@H]1CC[C@@H]2OC(=O)CCc1ccco1 | 23.9 µM (active) | – | inactive | inactive | – | –
13 | CC(C)N(C(=O)CCl)c1ccccc1 | 24.5 µM (active) | – | 27.3 µM (active) and 30.6 µM (active) | – | – | –
14 | O=Cc1ccccc1 | inactive | – | inactive | inactive | – | –
15 | CCN(CC)C(=O)N[C@@H]1C=C2c3cccc4[nH]cc(c34)C[C@@H]2N(C)C1 | inactive | – | inactive | inactive | – | –
16 | CCOC(=O)CCN(SN(C)C(=O)Oc1cccc2c1OC(C)(C)C2)C(C)C | inactive | – | 61.1 µM (active) | inactive | – | –
17 | CCC[CH2][Sn]([CH2]CCC)([CH2]CCC)[CH2]CCC | 21.9 µM (active) | – | 9.69 µM (active) | inactive | – | –
18 | O=C1C(Cl)=C(Cl)C(=O)C(Cl)=C1Cl | 38.9 µM (active) | – | 54.3 µM (active) and 61.1 µM (active) | – | – | –

Row | Compound | Potency [1] | Potency [2] | Potency [3] | Potency [4] | Potency [5] | Potency [6]
19 | N#CCCl | 9.08 µM (active) | inactive | – | inactive | – | –
20 | CC(C)Br | inactive | – | inactive | inactive | – | –
21 | CC(C)c1c(CN(C)C(C)Cc2ccccc2)n(C)n(-c2ccccc2)c1=O (stereo not given) | inactive | – | inactive | inactive | – | –
22 | CN(C)C(=S)SSC(=S)N(C)C | 272 nM (active) and 692 nM (active) and 268 nM (active) | – | 214 nM (active) and 306 nM (active) | – | – | –
23 | CC[N+]1(CC)CCC(OC(=O)C(O)(c2ccccc2)c2ccccc2)C1 (stereo not given) | inactive | inactive | – | inactive | – | –
24 | CC1(C)[C@H](/C=C2\CCSC2=O)[C@@H]1C(=O)OCc1coc(Cc2ccccc2)c1 | inactive | – | inactive | inactive | – | –
25 | [Cl][Hg][c]1ccccc1 | 1.23 µM (active) | – | 1.09 µM (active) | – | – | –
26 | CC(Cc1ccc(O)cc1)NCC(O)c1cc(O)cc(O)c1 (stereo not given) | inactive | inactive | – | inactive | inactive | inactive
27 | O=NN(CCO)CCO | inactive | – | inactive | inactive | – | –
28 | CN1C(=O)[C@@H](NC(=O)c2cc3ccccc3[nH]2)N=C(c2ccccc2)c2ccccc21 | inactive | – | inactive | inactive | – | –
29 | CCCCN(CCCC)C(=S)S | inactive | – | inactive | inactive | – | –
30 | CN(C)c1ccc(N)cc1 | 42.6 µM (active) | – | inactive | 0.596 µM (active) | – | –
31 | CC(C)=CCN1CC[C@@]2(C)c3cc(O)ccc3C[C@@H]1[C@@H]2C | inactive | – | inactive | inactive | – | –
32 | CCCCCON=O | inactive | inactive | – | inactive | – | –
33 | C[N+]1(C)[C@@H]2CC[C@H]1CC(OC(=O)C(CO)c1ccccc1)C2 (stereo not given in full) | inactive | – | inactive | inactive | – | –
34 | c1ccc(N=NNc2ccccc2)cc1 | inactive | – | inactive | 3.17 µM (active) and 7.7 µM (active) | – | –
35 | CCc1cccc(C)c1N(C(=O)CCl)[C@@H](C)COC | inactive | inactive | – | inactive | – | –
